In PubChem BioAssay (NCATS):
Results filed as inconclusive are left out. Entries that show only a call come without a potency. A number with no mark means an inactive call. The source made the active and inactive calls. Calls follow the shape of the dose curve; as a rule, active = well fitted cell-killing curve with a large enough effect; inconclusive = small, poorly fitted or top-dose-only effect, or effect the other way; inactive = flat fitted curve, though single readings scatter.

These compounds were tested on CAOV3 (assay: Primary qHTS to identify gynecologic anti-cancer compounds using libraries of approved drugs and bioactive compounds (AID 1345084; also: nearly all actives have a fitted effect of over 55% in size)). Settings: Gynecologic cancer cell panel viability, ATPlite luminescence, 48 h; series mostly up to 57.5 µM.
In short: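 In this quantitative HTS, cell killing is estimated from loss of ATP-dependent luciferase light. Cells see five compound concentrations over a 48 h exposure.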
Potency is read from the fitted curve at half-maximal effect.

Row | SMILES | Potency | activity change, negative = cytotoxicity
1 | CNc1ccc([N+](=O)[O-])c(Nc2ccc3[nH]ncc3c2)n1 | inactive | 
2 | C=C1C(=O)O[C@@H]2C3C(=C(C)[C@@H](O)[C@@H](OC(=O)/C(=C/C)COC(C)=O)[C@@H]12)C(=O)[C@H]1O[C@@]31C (some centres undefined) | 8.91 µM (active) | 
3 | CCN1CCN(Cc2ccc(NC(=O)c3ccc(C)c(Oc4ccnc5[nH]ccc45)c3)cc2C(F)(F)F)CC1 | inactive | 
4 | Cn1nc(-c2ccc(C(F)(F)F)cc2)nc2c(=O)n(C)c(=O)nc1-2 | 10 µM (active) | 
5 | FC(F)(F)c1ccc(/C=C/c2nc(COc3ccc(CCCCn4ccnn4)cc3)co2)cc1 | inactive | 
6 | Cc1[nH]c2ccc(F)cc2c1-c1nc2c3cccnc3c3ncccc3c2[nH]1 | 3.98 µM (active) | 
7 | COc1ccc(Oc2c(Cl)cnn(-c3cc(C)cc(C)c3)c2=O)cc1 | 28.2 µM (active) | 
8 | Cc1c(NC(=O)OCC2COCCN2)cn2ncnc(Nc3ccc4c(cnn4Cc4cccc(F)c4)c3)c12 (centres undefined) | inactive | 
9 | COc1cc(O)c2c(c1)/C=C/C[C@H](O)[C@H](O)C(=O)/C=C\C[C@H](C)OC2=O | 22.4 µM (active) | 
10 | C[C@H](Nc1ncnc2nc[nH]c12)c1cc2cccc(Cl)c2c(=O)n1-c1ccccc1 | inactive | 
11 | Cc1csc2c(N[C@@H](C)CN3CCN(S(=O)(=O)c4ccc(Cl)c(Cl)c4)CC3)ncnc12 | inactive | 
12 | C=C1CC2OC(=O)C(COC)C2C(OC(=O)/C(C)=C\C)CC2(C)OC1=CC2=O (centres undefined) | inactive | 
13 | N#CSc1cc(SC#N)c(N)nc1N |  | -3.29% [at 11.6 µM]
14 | C/C=C/C=C/C=C/C(=O)O[C@@H]1C=C2COC(=O)[C@]2(O)[C@@]2(C)CCCC(C)(C)[C@H]12 | inactive | 
15 | CNS(=O)(=O)c1ccccc1Nc1nc(Nc2ccc(N3CCN(C)CC3)cc2OC)ncc1Br | 2.24 µM (active) | 
16 | CS/C=C/C(=O)O[C@@H]1CCC2=CC(=O)C(=C(C)C)C[C@]2(C)[C@H]1C | inactive | 
17 | Cn1cc(-c2ccc(S(=O)(=O)n3ccc(/C=C/C(=O)Nc4ccccc4N)c3)cc2)cn1 | 17.8 µM (active) | 

Row | SMILES | Potency | activity change, negative = cytotoxicity
18 | CCCC(Nc1nc(-c2ccc(NC(=O)NCC)c(OC)c2)ncc1C)c1cccnc1 (centres undefined) | inactive | 
19 | CNC1CN(c2ccc3c(=O)c(C(=O)O)cn(-c4nccs4)c3n2)CC1OC (centres undefined) |  | -13% [at 11.6 µM]
20 | CC(C)S(=O)(=O)NC[C@H](C)c1ccc(-c2ccc(CCNS(C)(=O)=O)cc2)cc1 | inactive | 
21 | Cc1cc(N2CCN(C(=O)Oc3ccc(-c4ccccc4)cn3)CC2)c2ccccc2n1 | inactive | 
22 | NCCOc1cc(C(=O)Nc2cc(OCCN)c3ccccc3n2)nc(C(=O)Nc2cc(OCCN)c3ccccc3n2)c1 | inactive | 
23 | COc1ccc(CNc2nc(N(CCO)CCO)nc3c2ncn3C(C)C)cc1 | inactive | 
24 | Cc1cc(-c2nc(-c3ccc(OC(F)(F)F)cc3)no2)nn1Cc1ccnc(N2CCN(C3CC3)CC2)c1 | inactive | 
25 | C=C(NC(=O)C(=C)NC(=O)c1csc(C2=NC3c4csc(n4)C4NC(=O)c5csc(n5)C(C(C)(O)C(C)O)NC(=O)C5CSC(=N5)/C(=C/C)NC(=O)C(C(C)O)NC(=O)c5csc(n5)C3(CC2)NC(=O)C(C)NC(=O)C(=C)NC(=O)C(C)NC(=O)C(C(C)CC)NC2C=Cc3c(C(C)O)cc(nc3C2O)C(=O)OC4C)n1)C(N)=O (centres undefined) | 25.1 µM (active) | 
26 | COc1ccc(Cl)c(Nc2ncnc3cc(OCC4CCN(C)CC4)c(OC)cc23)c1 | 8.91 µM (active) | 
27 | C=C1C(=O)O[C@H]2C3=C(C)CCC[C@]3(C)C(=O)C[C@@H]12 | 31.6 µM (active) | 
28 | CC1(C)CC[C@]2(C(=O)O)CC[C@]3(C)C(=CCC4[C@@]5(C)C[C@@H](O)[C@H](O)C(CO)(CO)C5CC[C@]43C)C2[C@@H]1O (some centres undefined) | inactive | 
29 | COc1cc(/C=C2\CCCN([C@@H](C)c3ccc(F)cc3)C2=O)ccc1-n1cnc(C)c1 | inactive | 
30 | Cc1nc(-c2cn3c(n2)-c2ccc(-c4cnn(C(C)(C)C(N)=O)c4)cc2OCC3)n(C(C)C)n1 | 35.5 µM (active) | 
31 | COc1cc2c(cc1NS(=O)(=O)c1ccc(Br)cc1C)n(C)c(=O)n2C | 3.55 µM (active) | 
32 | COc1cc([C@H]2O[C@H](c3cc(OC)c4c(c3)OCO4)[C@H](C)[C@H]2C)cc(OC)c1OC | inactive | 
33 | COc1cc2c(NC3CCN(C(C)C)CC3)nc(N3CCC(F)(F)CC3)nc2cc1OCCCN1CCCC1 | 8.91 µM (active) | 
34 | CC(C)=C1C[C@@]2(C)C(=CC1=O)CC[C@@H](OC(=O)/C(C)=C/CO)[C@@H]2C | inactive | 
